DT40 TDP1 no CPT = qHTS for Inhibitors of human tyrosyl-DNA phosphodiesterase 1 (TDP1): qHTS in cells in absence of CPT; actives 15% (n = 420,000); Potency, µM (doses to about 46.2 µM), without a hit: at the highest dose activity change, negative = growth inhibition, most hits filed as inhibitors; DT40 Tdp1-/- hTDP1 cells, no CPT, ATP luminescence, 48 h; note: potency is the fitted concentration of half-maximal effect; nearly all actives have a fitted effect of over 55% in size
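DT40 Tdp1-/-;hTDP1 cells, no CPT (DMSO vehicle only), 400 cells/well; compounds pin-transferred; ≥48 hr, 37 °C; CellTiter-Glo 30 min RT dark, luminescence read.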
HT1080 IDH1KD tx = qHTS for induction of synthetic lethality in tumor cells producing 2HG: qHTS for the HT-1080-IDH1KD cell line; HT-1080 IDH1 knockdown viability, ATP luminescence, 48 h; Potency, µM (top dose mostly 46.1 µM), for the others: at the top dose activity, negative = toxicity, hits mostly cytotoxic; actives 2% (n = 360,000);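 note: potency is the fitted concentration of half-maximal effect; 0% = DMSO wells and -100% = cell-free medium wells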
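Viability of IDH1-knockdown HT-1080 fibrosarcoma cells was assessed by CellTiter-Glo after 48 h at 37 °C with titrated compound; concentration-effect curves were classified by fit quality and response size.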
DT40 TDP1 CPT = qHTS for Inhibitors of human tyrosyl-DNA phosphodiesterase 1 (TDP1): qHTS in cells in presence of CPT; chicken DT40 Tdp1-/-;hTDP1 cells + 20 nM CPT, ATP luminescence, 48 h; Potency, µM (doses to about 46.2 µM), inactives show at the highest dose activity change, negative = growth inhibition, hits mostly inhibitors; actives 12% (n = 420,000); note: potency is the fitted concentration of half-maximal effect; nearly all actives have a fitted effect of over 55% in size
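Chicken DT40 Tdp1-/- cells complemented with human TDP1, 400 cells/well, exposed to compounds plus 20 nM camptothecin for at least 48 h at 37 C; viability read as ATP content by CellTiter-Glo luminescence.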
IL-1B inflam inh = qHTS for Inhibitors of Inflammasome Signaling: IL-1-beta AlphaLISA Primary Screen; actives 4.7% (n = 360,000); activity change, % at 57.5 µM; AID 743279, 2014; THP-1 LPS/ATP IL-1B secretion, AlphaLISA, 16 h; active compounds read low; in the data active = activity change below about -50%; inconclusive = mostly about -30% to -49%
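THP-1 cells pretreated 1 hr with compounds (up to 57.5 uM final), then stimulated with LPS (250 ng/mL final) plus ATP (1.25 mM final); secreted IL-1B measured by AlphaLISA after 16 hr, decreased signal indicating inhibition.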
uPA generation = qHTS for Inhibitors of Cell Surface uPA Generation; cell surface uPA generation assay, qHTS; Potency, µM (series often up to 38.3 µM), inactives show top-dose activity change, negative = inhibition, usual class: inhibitors; actives 0.31% (n = 330,000); AID 540303, 2011; active = well fitted inhibition curve with a large enough effect; inconclusive = small, poorly fitted or top-dose-only effect; inactive = no such curve, though single readings can be large or run the other way; tested in mouse RAW 264.7 cells; note: potency is the fitted concentration of half-maximal effect; nearly all actives have a fitted effect of over 55% in size
HT1080-NT tox = qHTS for induction of synthetic lethality in tumor cells producing 2HG: qHTS for the HT-1080-NT fibrosarcoma cell line; HT-1080-NT fibrosarcoma viability, CellTiter-Glo ATP luminescence, 48 h; Potency, µM (top dose mostly 46.1 µM), for inactives: top-dose activity, negative = less viability, usual class: cytotoxic; actives 1.6% (n = 360,000); AID 686970, 2013;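 note: NT is the 2HG producing partner of a matched IDH1 knockdown line; potency is the fitted concentration of half-maximal effect; 0% = DMSO-treated cells and -100% = media-only wells without cells; nearly all actives have a fitted effect of over 55% in size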
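Read-out is CellTiter-Glo luminescence after 10 minutes at room temperature, following 48 hours' compound treatment of HT-1080-NT cells (750 cells/well, RPMI, 5% FBS, 37 degrees C).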
* hit, by the source's call; ? = inconclusive; · = no result shown. Shown are actives, neighbours in structure and some others; about 19% of the full set was active somewhere. Unless noted, calls come from the whole dose curve; as a rule, active = well fitted curve in the direction sought with a large enough effect; inconclusive = small, poorly fitted or top-dose-only effect, or another doubt; inactive = no such curve, though single readings can be large; an effect the other way counts as inactive or inconclusive. Unless noted, % is set by controls: 0 for no effect and ±100 for the full control effect.

SMILES	DT40 TDP1 no CPT	HT1080 IDH1KD tx	DT40 TDP1 CPT	IL-1B inflam inh	uPA generation	HT1080-NT tox
CCc1ccccc1NC(=O)N1CCCn2nc(C)cc21	-22%	·	6%	·	·	·
COc1cccc(NC(=O)N(Cc2cn(C)c3ccccc23)C2CCCCC2)c1	7.3µM*	·	4.1µM*	·	·	·
COc1ccc2nc(N/C(N)=N/S(C)(=O)=O)nc(C)c2c1	9%	13%	-6%	-8	-7%	?
Cc1ccc(NS(=O)(=O)c2ccc(Cl)c(NC(=S)NC(=O)C3CCCCC3)c2)cc1Cl	?	?	23µM*	-77*	-5%	?
O=C(NCc1ccccn1)c1cccc(NS(=O)(=O)c2cccc(F)c2)c1	1.5µM*	2%	1.6µM*	33	3%	2%
COc1cc2ncc3c(-c4ccccc4)nn(CC(=O)NC4CCCCC4)c3c2cc1OC	15µM*	·	15µM*	·	·	·
Cc1ccc(-n2c3nc(=O)[nH]c(=O)c-3cc3c(C)nn(-c4ccccc4)c32)cc1Cl	-26%	·	2%	·	·	·
CCOc1ccc(OCCC(=O)Nc2ccc(N3CCOCC3)cc2N2CCOCC2)cc1	-20%	0%	-1%	-26	·	-9%
FC(F)(F)c1ccc(N2CCN(c3cc(-c4ccccc4)nc4ncnn34)CC2)nc1	3.3µM*	0%	3.7µM*	-61*	6%	-10%
Cc1c(Cl)cccc1NC(=O)CSc1ncnc2c1cnn2CCc1ccccc1	?	6%	-27%	-11	0%	15%
COCCCNC(=O)C[C@@H]1C[C@@]2(C(=O)OC)CC(C)(C)CC=C2N(Cc2cccc3ccccc23)C1=O	?	-14%	?	5	·	-11%
CCCN1CCC(=O)N([C@H](CSc2ccccc2)Cc2ccccc2)CC1	11µM*	0%	11µM*	-8	-9%	2%
Cc1ccc(N2CCN(c3ncnc4onc(-c5ccc(F)cc5)c34)CC2)c(C)c1	-2%	·	0%	·	·	·
COc1ccc(C2=NOC(Cn3nc(-c4ccccc4C)cc3C(=O)O)C2)cc1 (configuration not stated)	-17%	7%	9%	43	-8%	6%
CCC(C)(C(=O)NC1CCCC1)N(Cc1ccco1)C(=O)c1ccc2c(c1)OCO2 (configuration not stated)	7.3µM*	-7%	9.2µM*	-4	-5%	-2%
COc1ccc(Oc2ccc(NC(=O)c3ccccc3C)cc2)cc1	21µM*	?	?	?	-2%	?
CN(C)Cc1ccccc1-c1cccc2nccn12	-14%	-1%	-21%	23	·	5%
CCOC(=O)c1c(NC(=O)COc2ccccc2)sc2c1CC(C)(C)NC2(C)C	16µM*	9%	?	-4	-1%	0%
O=C(CN1c2ccccc2Sc2ccccc21)N/N=C/c1ccc([N+](=O)[O-])cc1	21µM*	-1%	?	-9	12%	-14%
Cc1cc(C)c(S(=O)(=O)N(C)CC(=O)N2CCCC2)c(C)c1	?	0%	-6%	20	·	4%
O=C(CSC1=Nc2ccccc2C2=NC(Cc3ccccc3)C(=O)N12)Nc1ccccc1F (configuration not stated)	?	·	23µM*	·	·	·

Compound activity (PubChem)
